aSyn 5UTR act = Activators via SNCA 5'UTR binding, MLPCN. activity score, % (tested at 7.5 µM), hits read low. AID 1814. alpha-synuclein 5'UTR reporter, activators screen. 7.1% of 300,000 active; in the data active = activity score below about -60%
Active calls of the source: *. A selection follows.

Results for Fc1ccccc1NC(=S)Nc1ccc(Br)cc1 ?
aSyn 5UTR act: -73.6*

Results for O=C(CC1CCCC1)Nc1ccc(Br)cc1 ?
aSyn 5UTR act: -137.7*

What do the screens show for `N#C/C(=C\c1ccc(-c2nc3ccccc3s2)o1)C(N)=O`?
aSyn 5UTR act: -71.4*

Results for O=[N+]([O-])c1nn(-c2ccc3c(c2)OCCO3)n(O)c1=NCc1ccc(F)cc1Cl ?
aSyn 5UTR act: -139.6*

What do the screens show for `Cc1ccc(CSc2nc3ccccc3cc2C=O)cc1`?
aSyn 5UTR act: 93.4

Results for CCS(=O)(=O)N1CCCC(c2nc(-c3cccc(OC)c3)no2)C1 (configuration not stated) ?
aSyn 5UTR act: -102.3*

What do the screens show for `CC(=O)Nc1nc(-c2ccc3c(c2)OCO3)cs1`?
aSyn 5UTR act: -129.9*

What do the screens show for `CCS(=O)(=O)n1nc(-c2ccc(Cl)cc2)nc1SC`?
aSyn 5UTR act: -69.6*

What do the screens show for `Cn1c(SCC(=O)NCC2CCCO2)ncc(C(=O)Nc2ccc(Cl)cc2)c1=O` (configuration not stated)?
aSyn 5UTR act: -71.8*

How did Cc1ccc(OCC(=O)c2cc(C)n(-c3ccccc3)c2C)c([N+](=O)[O-])n1 do in these assays?
aSyn 5UTR act: 67.9

Results for Cc1ccc(NC(=O)NCc2cccn2C)cc1C ?
aSyn 5UTR act: -123.5*

Results for Cc1ccc(C(=O)NC2CCCCC2)cc1 ?
aSyn 5UTR act: -94.2*

What do the screens show for `CC(C)(C)NC(=S)Nc1ccc(Nc2ccccc2)cc1`?
aSyn 5UTR act: -115.4*

How did Cc1ccc(NC(=O)C2OCCc3ccccc32)cc1 (configuration not stated) do in these assays?
aSyn 5UTR act: -132.8*

How did FC(F)(F)c1cnc(-c2cnc(-c3ccncc3)nc2)c(Cl)c1 do in these assays?
aSyn 5UTR act: -108.8*

How did COc1ccc(NC(=O)c2cc(F)c(F)cc2Cl)cc1Cl do in these assays?
aSyn 5UTR act: -92.9*

Results for Cc1cccn2cc(-c3ccccc3)nc12 ?
aSyn 5UTR act: -152.3*

What do the screens show for `CN(C)c1ccc(N/C=C/C(=O)c2ccc(F)cc2)cc1`?
aSyn 5UTR act: -120.0*

Results for Cc1cc(C)c2c3c(sc2n1)C1(CCSCC1)C(C#N)=C(N)O3 ?
aSyn 5UTR act: -89.9*

What do the screens show for `COc1ccc(N2C(=S)N(C(=O)c3ccccc3)C(=Nc3ccccc3)C2=Nc2ccccc2)cc1`?
aSyn 5UTR act: -120.0*

What do the screens show for `Cc1ccccc1CSc1nnc(-c2cnccn2)n1C`?
aSyn 5UTR act: -104.5*

What do the screens show for `O=C(CCSc1ccccc1)N1CCN(c2ccccc2)CC1`?
aSyn 5UTR act: -136.6*

Results for COc1ccc(-n2c(C)c(C)c3c(NCCCO)ncnc32)cc1 ?
aSyn 5UTR act: -80.6*

How did Nc1ccc2c(c1)C(=O)C(=O)c1ccccc1-2 do in these assays?
aSyn 5UTR act: 129.7

What do the screens show for `Cc1cc(C)n2nc(-c3ccc(F)cc3)nc2n1`?
aSyn 5UTR act: -109.4*

How did CCNC(=S)NNC(=O)c1csc(C(C)C)c1 do in these assays?
aSyn 5UTR act: -75.5*

What do the screens show for `O=S(=O)(c1ccc(NC(=S)NCc2cccnc2)cc1)N1CCCCC1`?
aSyn 5UTR act: 86.4

Results for CC(=O)c1cccc(NC(=O)NC2CCCCCCC2)c1 ?
aSyn 5UTR act: -70.5*

Results for O=c1c2c3c(sc2ncn1/N=C/c1ccc([N+](=O)[O-])o1)CCCC3 ?
aSyn 5UTR act: -89.4*

Results for CCCCCc1ccc(-c2ccc(OC)cc2)nc1 ?
aSyn 5UTR act: -122.7*

Results for CC(=O)c1cnc(Nc2ccc(C)cc2)s1 ?
aSyn 5UTR act: -121.7*

How did CC1CCC(NC(=O)C(=O)Nc2ccc3c(c2)OCO3)CC1 (configuration not stated) do in these assays?
aSyn 5UTR act: -114.2*

What do the screens show for `Cc1ccc(-c2ocnc2C(=O)Nc2nc(C)cs2)cc1`?
aSyn 5UTR act: -91.0*

How did Cc1ccc(NC(=O)Cc2nc(CSc3nnc(-c4ccc5c(c4)OCO5)o3)cs2)cc1 do in these assays?
aSyn 5UTR act: -76.8*

How did Oc1ccccc1-c1cc(-c2ccccc2)no1 do in these assays?
aSyn 5UTR act: -132.9*

How did Clc1ccc(-c2nc3ccncc3[nH]2)cc1 do in these assays?
aSyn 5UTR act: -100.5*

Results for COc1ccccc1CNC(=O)CCCc1ccccc1 ?
aSyn 5UTR act: -68.5*

Results for c1ccn2c(SCc3cn4ccsc4n3)nnc2c1 ?
aSyn 5UTR act: -166.4*

How did COc1ccc2c(c1)Cc1sc(NC(=O)c3cccs3)nc1-2 do in these assays?
aSyn 5UTR act: -242.4*

How did Cc1cc(C(=O)Nc2cccc(C(=O)O)c2)c(C)o1 do in these assays?
aSyn 5UTR act: -91.7*

How did O=c1/c(=C\c2ccc3c(c2)OCO3)sc2n1CCCN=2 do in these assays?
aSyn 5UTR act: -83.2*

How did CN(C)c1nc(-c2ccc([N+](=O)[O-])cc2)cs1 do in these assays?
aSyn 5UTR act: -123.2*

Results for Cc1ncoc1C(=O)Nc1cccc(Cl)c1 ?
aSyn 5UTR act: -92.1*

Results for O=c1oc2c(CN3CCOCC3)c(O)ccc2c2ccccc12 ?
aSyn 5UTR act: -71.7*

What do the screens show for `COc1ccc(CCNc2nnc(Sc3nnnn3-c3ccccc3)s2)cc1OC`?
aSyn 5UTR act: 119.6

Results for CCCOc1ccc(-c2nc(=S)[nH][nH]2)cc1 ?
aSyn 5UTR act: -76.8*

Results for c1ccc(-c2ccc(-c3ccncn3)cc2)cc1 ?
aSyn 5UTR act: -78.0*

What do the screens show for `COc1ccc(/C=N/N2CCN(c3ccccc3OC)CC2)cc1Br`?
aSyn 5UTR act: -101.1*

How did Cc1ccc(S(=O)(=O)n2nc(-c3ccco3)nc2SCc2ccccc2)cc1 do in these assays?
aSyn 5UTR act: -73.6*

Results for O=C(O)c1ccc2cc(-c3ccccc3)[nH]c2c1 ?
aSyn 5UTR act: 65.7

What do the screens show for `CCN(CC)C(=O)c1ccc(COc2ccccc2Cl)cc1`?
aSyn 5UTR act: -112.0*

What do the screens show for `CC(=O)c1cccc(NC(=O)Nc2ccccc2)c1`?
aSyn 5UTR act: -95.8*

How did Cc1cc(C)cc(NC(=O)C(=O)NCCCN2CCCC2=O)c1 do in these assays?
aSyn 5UTR act: -106.2*

Results for Cc1ccc(NC(=O)N/C=C/c2ccccc2)cc1 ?
aSyn 5UTR act: -92.0*

What do the screens show for `CNc1cc(CSc2ccc(Cl)cc2)nc(C)n1`?
aSyn 5UTR act: -118.1*

How did Cc1ccc(C(=O)CN2C(=O)NC3(CCCCCC3)C2=O)c(C)c1 do in these assays?
aSyn 5UTR act: -131.7*

What do the screens show for `COc1ccc(C)cc1Nc1nc(N)c2ccccc2n1`?
aSyn 5UTR act: -101.7*

Results for COc1cccc(C(=O)Nc2ccc(NC(=O)c3ccco3)nc2)c1 ?
aSyn 5UTR act: -161.8*

What do the screens show for `O=C(CCN1C(=O)C2CCCCC2C1=O)Nc1nc(-c2ccccc2)cs1` (configuration not stated)?
aSyn 5UTR act: -64.6*

How did COC(=O)c1sc(NC(=O)c2ccoc2C)nc1C do in these assays?
aSyn 5UTR act: -136.1*

What do the screens show for `O=C(Nc1ccc(N2CCN(Cc3ccccc3F)CC2)cc1)c1ccc([N+](=O)[O-])o1`?
aSyn 5UTR act: 104.7

What do the screens show for `Cc1cc2nc(-c3ccc(NC(=O)C(C)C)cc3)oc2cc1C`?
aSyn 5UTR act: -195.5*

What do the screens show for `CN(CC(=O)N1CCCCCC1)S(=O)(=O)c1ccccc1`?
aSyn 5UTR act: -67.8*
